Assay results: PubChem BioAssay (NCATS)
Inconclusive results are not listed. Where a call stands in place of a potency, no number is given. Activity calls are given as the source filed them. Unless noted, calls follow the shape of the dose curve; as a rule, active = well fitted curve in the direction sought with a large enough effect; inconclusive = small, poorly fitted or top-dose-only effect, or another doubt; inactive = no such curve, though single readings can be large; an effect the other way counts as inactive or inconclusive.

How the values were obtained:
[1] = target: Cytochrome P450 3A4 (Homo sapiens) (UniProt P08684); test: qHTS Assay for Inhibitors and Substrates of Cytochrome P450 3A4 (AID 884); also: nearly all actives have a fitted effect of over 50% in size; also: potency is read from the fitted curve at half-maximal effect
Chain of Cytochrome P450 3A4 (Homo sapiens) (P08684 whole entry, looked up): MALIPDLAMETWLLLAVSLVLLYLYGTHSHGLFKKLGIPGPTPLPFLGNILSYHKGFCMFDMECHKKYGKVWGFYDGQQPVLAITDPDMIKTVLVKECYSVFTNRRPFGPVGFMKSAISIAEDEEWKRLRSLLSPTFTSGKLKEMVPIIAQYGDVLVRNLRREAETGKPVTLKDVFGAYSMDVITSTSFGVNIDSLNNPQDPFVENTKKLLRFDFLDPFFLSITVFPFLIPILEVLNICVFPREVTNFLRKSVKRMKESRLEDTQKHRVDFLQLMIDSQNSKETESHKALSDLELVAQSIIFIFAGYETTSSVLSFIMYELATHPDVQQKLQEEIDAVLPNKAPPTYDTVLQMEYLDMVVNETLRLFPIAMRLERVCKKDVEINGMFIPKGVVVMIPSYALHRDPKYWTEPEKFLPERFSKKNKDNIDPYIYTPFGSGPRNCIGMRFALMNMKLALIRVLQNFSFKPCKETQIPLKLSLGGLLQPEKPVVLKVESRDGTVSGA
Outline: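 Luminescent readout of luciferin produced by CYP3A4 (20 nM) dealkylation of Luciferin-PPXE, 25 uM (its KM). NADPH-driven reaction ran 60 min at RT after 10 min compound preincubation; data scaled to 57 uM ketoconazole as 100% inhibition.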

[2] = target: Cytochrome P450 3A4 (Homo sapiens) (UniProt P08684); test: qHTS Assay for Activators of Cytochrome P450 3A4 (AID 885); also: nearly all actives have a fitted effect of over 65% in size
Outline: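 Using 20nM recombinant human CYP3A4 in potassium phosphate (200mM), substrate Luciferin-PPXE at 25uM, luminescent luciferin detection followed a 60-min RT NADPH reaction; data scaled to 57 uM ketoconazole.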

[3] = Confirmation and Secondary Assay for Modulators of Hemoglobin Beta Chain Splicing at IVS2 654 locus (AID 910);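 also: HeLa cells stably carrying EGFP split by mutant beta-globin IVS2-654 intron; per-well total GFP intensity by laser scanning cytometry after 2-day treatment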
Outline: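 Readout: per-well total peak green fluorescence (488 nm ex, 500–520 nm em) from objects 5–250 µm, reflecting correct splicing of an EGFP-654 reporter. Compounds were applied for 2 days at 37 °C to overnight-plated HeLa EGFP-654 cells; controls were DMSO and 500 nM IVS2-654 PNA.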

[4] = Confirmation and Secondary Assay for Modulators of Hemoglobin Beta Chain Splicing at IVS2 705 locus (AID 930);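 also: HeLa cells stably expressing the EGFP-705 splicing reporter; GFP fluorescence per well restored by corrected splicing of the IVS2-705 intron in EGFP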
Outline: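 Fluorescence gain (488 nm laser, 500-520 nm PMT) reflects restored correct splicing of a mutant IVS2-705 intron inside EGFP in stably transfected HeLa cells after 2-day compound treatment.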

[5] = qHTS Assay for Lipid Storage Modulators (AID 1519; calls by dose curve); details: Drosophila S3 cells, BODIPY lipid droplet/cell ratio, laser cytometry, cells loaded with oleic acid; for activity change, negative = inhibition: at 57.5 µM (top of the series)
Outline: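 Cells seeded at 5,000 per well were treated with compounds over a concentration series and loaded with oleic acid (400 uM, as added). Lipid droplet fluorescence (488 nm excitation, 500-530 nm channel) was read by laser-scanning cytometry and normalized to 20 uM Triacsin C.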

Furin (Homo sapiens) = Furin (Homo sapiens) (UniProt P09958); test: Furin counterscreen qHTS for Zika virus inhibitors (AID 1347149);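 also: purified recombinant full-length human furin enzyme at 5 nM; fluorescence gain from furin cutting a BOC-RVRR-AMC peptide substrate over 15 min; top concentration of the series differs between compounds; nearly all actives have a fitted effect of over 70% in size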
Chain of Furin (Homo sapiens) (P09958 whole entry, looked up): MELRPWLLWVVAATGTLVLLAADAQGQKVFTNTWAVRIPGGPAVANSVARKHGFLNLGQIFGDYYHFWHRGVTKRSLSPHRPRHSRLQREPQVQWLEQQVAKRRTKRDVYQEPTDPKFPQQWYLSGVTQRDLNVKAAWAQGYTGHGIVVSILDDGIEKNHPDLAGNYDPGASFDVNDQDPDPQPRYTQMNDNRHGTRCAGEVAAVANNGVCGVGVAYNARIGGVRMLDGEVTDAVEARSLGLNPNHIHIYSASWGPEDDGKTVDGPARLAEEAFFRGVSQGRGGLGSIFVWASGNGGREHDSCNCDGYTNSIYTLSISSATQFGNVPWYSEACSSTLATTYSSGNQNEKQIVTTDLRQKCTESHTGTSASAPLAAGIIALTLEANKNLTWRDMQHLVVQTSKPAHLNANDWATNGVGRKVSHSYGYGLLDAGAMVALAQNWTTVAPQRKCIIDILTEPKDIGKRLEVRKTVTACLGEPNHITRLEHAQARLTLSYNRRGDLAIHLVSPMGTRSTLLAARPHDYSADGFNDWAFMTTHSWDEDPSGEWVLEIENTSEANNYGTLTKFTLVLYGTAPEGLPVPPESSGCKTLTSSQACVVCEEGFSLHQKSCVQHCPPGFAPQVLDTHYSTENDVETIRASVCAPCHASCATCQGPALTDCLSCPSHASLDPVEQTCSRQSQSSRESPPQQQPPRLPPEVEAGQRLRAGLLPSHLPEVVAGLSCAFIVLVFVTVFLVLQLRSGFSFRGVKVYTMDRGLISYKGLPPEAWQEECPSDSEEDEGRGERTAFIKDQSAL
Outline: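 Counterscreen measures cleavage of 2 microM BOC-RVRR-AMC, below its ~15 microM Km, by 5 nM full-length human furin at pH 7.0 after a 15-min compound preincubation. Inhibition derives from the 15-min fluorescence increase at 37C.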

[6] = Confirmatory screen NINDS Rhodamine qHTS for Zika virus inhibitors (AID 1347161); also: nearly all actives have a fitted effect of over 60% in size; also: potency is read from the fitted curve at half-maximal effect;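 as to activity change, negative = inhibition: purified Zika NS2B-NS3 protease with linked NS2B cofactor domain and Rhodamine110 peptide substrate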
Outline: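 Enzyme (25 nM, linked NS2B-NS3) was preincubated 15 min with compound in 10 mM Tris-HCl pH 8.0, 0.01% Tween 20. Rhodamine110 substrate (1.5 microM) was then added and fluorescence read at start and after 15 min.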

[7] = Tertiary RLuc qRT-PCR qHTS assay for Zika virus inhibitors (AID 1347169); also: top concentration of the series differs between compounds; nearly all actives have a fitted effect of over 55% in size
Outline: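 Inhibition of ZIKV-RLuc replication in Vero cells, read as Renilla luminescence 1-1.5 hrs after live-cell substrate addition, following 48-72 hrs infection at MOI 1-2 in presence of compound.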

[8] = system: Zika virus NS2B-NS3 protease; test: Primary screen GU AMC qHTS for Zika virus inhibitors (AID 1347154); also: nearly all actives have a fitted effect of over 70% in size
Outline: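 Fluorogenic AMC-substrate cleavage by noncovalent NS2B-NS3 protease complex (25 nM, pH 8.0 Tris buffer with Tween 20) followed for 15 minutes at room temperature (~20% conversion). Percent inhibition from ex340/em450 signal change, fitted by 4-parameter Hill equation.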

[9] = system: Zika virus NS2B-NS3 protease (linked construct); test: Confirmatory screen NINDS AMC qHTS for Zika virus inhibitors (AID 1347152);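 also: AMC fluorescence gain from cleaved Bz-Nle-KRR-AMC substrate over 15 min; top concentration of the series differs between compounds; nearly all actives have a fitted effect of over 70% in size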
Outline: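 Concentration-response confirmation used the NINDS linked protease (NS2B hydrophilic domain joined to NS3 protease domain), 1 nM, with a 15-min compound preincubation. Substrate, Nle-KRR-AMC at 10 microM, was read by UV fluorescence before and after 15 min.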

[10] = ZIKV-mCherry secondary qHTS for Zika virus inhibitors (AID 1347158); also: top concentration of the series differs between compounds
Outline: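 Read-out is percent infection: mCherry-positive Vero cells (nuclear-proximal intensity >450 RFU, 3 SD above negative controls) counted by high-content imaging of Hoechst-stained, PFA-fixed wells after 48-72 h with ZIKV-mCherry at MOI 1 and compound.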

[11] = system: Zika virus NS2B-NS3 protease (unlinked complex); test: Confirmatory screen GU AMC qHTS for Zika virus inhibitors (AID 1347153); also: nearly all actives have a fitted effect of over 70% in size; also: potency is read from the fitted curve at half-maximal effect
Outline: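 Unlinked enzyme 25 nM, Tris pH 8.0/0.01% Tween 20; cpd 15 min RT, dark; + AMC substrate 10 µM (Km 18.3 µM); 340/450 nm read at t0 and 15 min; % inhibition → 4-param fit.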

[12] = Vero cells viability qHTS for Zika virus inhibitors (AID 1347167)
Outline: (§1)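 Luminescent ATP readout (CellTiter Glo) after 30 min at 37 degrees C gives viability; cells in DMEM + 4% FBS were treated 24 to 48 hours with compound, following overnight attachment.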

[13] = HepG2 cells viability qHTS for Zika virus inhibitors (AID 1347168)
Outline: as §1

[14] = Primary qHTS for small molecule stabilizers of the endoplasmic reticulum resident proteome: Secreted ER Calcium Modulated Protein (SERCaMP) assay (AID 1508630)
Outline: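 The SH-SY5Y reporter protocol was run at 3 concentrations up to 38.3 uM (primary) or 11 concentrations (follow-up): 16 h compound, 100 nM thapsigargin for 4 h, then extracellular luciferase luminescence.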

[15] = target: Ubiquitin carboxyl-terminal hydrolase 1 (Homo sapiens) (UniProt O94782); test: Inhibitors of USP1/UAF1: Pilot qHTS (AID 504865); also: potency is read from the fitted curve at half-maximal effect; nearly all actives have a fitted effect of over 35% in size
Chain of Ubiquitin carboxyl-terminal hydrolase 1 (Homo sapiens) (O94782 whole entry, looked up): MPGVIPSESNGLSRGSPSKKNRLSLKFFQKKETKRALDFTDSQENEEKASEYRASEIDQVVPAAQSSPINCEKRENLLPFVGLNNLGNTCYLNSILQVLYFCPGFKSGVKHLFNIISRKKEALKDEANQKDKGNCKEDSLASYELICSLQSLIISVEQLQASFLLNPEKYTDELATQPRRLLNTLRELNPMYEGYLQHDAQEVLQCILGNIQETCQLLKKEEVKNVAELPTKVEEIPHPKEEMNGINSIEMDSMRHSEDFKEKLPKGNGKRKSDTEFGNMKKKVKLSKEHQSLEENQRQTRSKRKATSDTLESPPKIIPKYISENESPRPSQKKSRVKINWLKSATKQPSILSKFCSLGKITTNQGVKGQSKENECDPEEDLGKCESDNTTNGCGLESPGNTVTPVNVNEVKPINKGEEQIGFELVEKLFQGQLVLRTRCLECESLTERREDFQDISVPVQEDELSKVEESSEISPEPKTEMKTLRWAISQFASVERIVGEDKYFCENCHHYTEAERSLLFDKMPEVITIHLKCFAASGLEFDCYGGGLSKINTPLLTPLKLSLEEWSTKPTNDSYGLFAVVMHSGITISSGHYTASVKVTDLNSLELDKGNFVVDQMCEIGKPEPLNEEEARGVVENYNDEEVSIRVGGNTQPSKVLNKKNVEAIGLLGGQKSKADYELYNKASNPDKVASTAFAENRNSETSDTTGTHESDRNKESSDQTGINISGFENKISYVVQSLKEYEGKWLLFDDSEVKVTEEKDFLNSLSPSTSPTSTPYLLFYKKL
Outline: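 Enzyme-free wells gave the negative control, while test wells held 1nM USP1/UAF1 preincubated with compound for 15 min at room temperature. Ub-Rho at 150nM final started the reaction, and fluorescence at 480/540 nm was recorded kinetically.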

[16] = system: Zika virus NS2B-NS3 protease (linked); test: 384 well plate NINDS AMC confirmatory qHTS for Zika virus inhibitors (AID 1347163); also: potency is read from the fitted curve at half-maximal effect; nearly all actives have a fitted effect of over 50% in size
Outline: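 Enzyme (5, 30 or 60 nM final) first met test compounds for ~15 min. The AMC-tagged peptide Ac-VKTGKR-AMC followed at 30 microM. Fluorescence was then recorded at 25 min and scaled against no-enzyme and no-inhibitor wells.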

[17] = system: Zika virus NS2B-NS3 protease (linked construct); test: 384 well plate NINDS Rhodamine confirmatory qHTS for Zika virus inhibitors (AID 1347164); also: potency is read from the fitted curve at half-maximal effect; nearly all actives have a fitted effect of over 65% in size
Outline: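 Cleavage of Ac-LKRR-Rhodamine 110 (10 microM final) by linked protease (final 5, 30 or 60 nM) was followed as fluorescence at 485/538 nm after 25 min, room temperature, dark. Compounds preincubated ~15 min.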

[18] = target: Rap guanine nucleotide exchange factor 3 (Homo sapiens) (UniProt O95398); test: Confirmatory qHTS for antagonist of cAMP-regulated guanine nucleotide exchange factor 3 (EPAC1) (AID 1645880); also: potency is read from the fitted curve at half-maximal effect; nearly all actives have a fitted effect of over 55% in size
Chain of Rap guanine nucleotide exchange factor 3 (Homo sapiens) (O95398 whole entry, looked up): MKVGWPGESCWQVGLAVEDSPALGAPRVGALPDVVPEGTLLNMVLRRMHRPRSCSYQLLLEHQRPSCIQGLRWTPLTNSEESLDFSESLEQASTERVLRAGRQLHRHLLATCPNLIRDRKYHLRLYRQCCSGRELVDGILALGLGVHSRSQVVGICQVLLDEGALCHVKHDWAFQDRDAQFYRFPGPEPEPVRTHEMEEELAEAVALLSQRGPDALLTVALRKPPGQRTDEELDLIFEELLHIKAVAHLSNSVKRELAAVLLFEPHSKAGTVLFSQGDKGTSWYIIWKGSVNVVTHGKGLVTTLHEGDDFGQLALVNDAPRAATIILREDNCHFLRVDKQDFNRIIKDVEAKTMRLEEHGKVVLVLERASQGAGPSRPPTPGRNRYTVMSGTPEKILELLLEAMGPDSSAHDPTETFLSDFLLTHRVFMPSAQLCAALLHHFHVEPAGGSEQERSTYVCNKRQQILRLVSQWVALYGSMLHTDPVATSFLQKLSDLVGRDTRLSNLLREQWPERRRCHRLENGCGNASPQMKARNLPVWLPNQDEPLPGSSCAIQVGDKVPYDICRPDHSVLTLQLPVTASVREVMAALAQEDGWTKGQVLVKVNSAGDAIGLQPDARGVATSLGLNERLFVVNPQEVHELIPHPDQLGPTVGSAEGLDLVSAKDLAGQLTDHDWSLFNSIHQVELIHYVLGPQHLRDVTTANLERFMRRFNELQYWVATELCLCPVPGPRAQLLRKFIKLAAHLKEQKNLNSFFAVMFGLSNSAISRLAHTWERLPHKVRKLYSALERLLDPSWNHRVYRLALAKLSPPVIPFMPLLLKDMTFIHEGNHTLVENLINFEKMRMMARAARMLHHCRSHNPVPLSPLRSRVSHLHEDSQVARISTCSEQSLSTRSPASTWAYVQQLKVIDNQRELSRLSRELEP
Outline: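 Released BODIPY-GDP fluoresces less than Rap1-bound BODIPY-GDP; the signal is followed at 480/540 nm at 5-min intervals over 30 min, after 5 min at room temperature. Reactions contain 100 nM EPAC1, 250 nM RAP1B-BODIPY-GDP and 50 uM GDP; results are normalized to ATA and DMSO.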

[19] = target: Rap guanine nucleotide exchange factor 3 (Homo sapiens) (UniProt O95398); test: Confirmatory qHTS for agonist of cAMP-regulated guanine nucleotide exchange factor 3 (EPAC1) (AID 1645881);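 also: EPAC1 catalysed release of BODIPY-GDP from Rap1B seen as fluorescence loss; nearly all actives have a fitted effect of over 75% in size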
[20] = target: Rap guanine nucleotide exchange factor 4 (Homo sapiens) (UniProt Q8WZA2); test: Confirmatory qHTS for agonist of cAMP-regulated guanine nucleotide exchange factor 4 (EPAC2) (AID 1645884);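 also: nucleotide exchange releases bodipy-GDP from Rap1 and this lowers its fluorescence; nearly all actives have a fitted effect of over 65% in size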
Chain of Rap guanine nucleotide exchange factor 4 (Homo sapiens) (Q8WZA2 whole entry, looked up): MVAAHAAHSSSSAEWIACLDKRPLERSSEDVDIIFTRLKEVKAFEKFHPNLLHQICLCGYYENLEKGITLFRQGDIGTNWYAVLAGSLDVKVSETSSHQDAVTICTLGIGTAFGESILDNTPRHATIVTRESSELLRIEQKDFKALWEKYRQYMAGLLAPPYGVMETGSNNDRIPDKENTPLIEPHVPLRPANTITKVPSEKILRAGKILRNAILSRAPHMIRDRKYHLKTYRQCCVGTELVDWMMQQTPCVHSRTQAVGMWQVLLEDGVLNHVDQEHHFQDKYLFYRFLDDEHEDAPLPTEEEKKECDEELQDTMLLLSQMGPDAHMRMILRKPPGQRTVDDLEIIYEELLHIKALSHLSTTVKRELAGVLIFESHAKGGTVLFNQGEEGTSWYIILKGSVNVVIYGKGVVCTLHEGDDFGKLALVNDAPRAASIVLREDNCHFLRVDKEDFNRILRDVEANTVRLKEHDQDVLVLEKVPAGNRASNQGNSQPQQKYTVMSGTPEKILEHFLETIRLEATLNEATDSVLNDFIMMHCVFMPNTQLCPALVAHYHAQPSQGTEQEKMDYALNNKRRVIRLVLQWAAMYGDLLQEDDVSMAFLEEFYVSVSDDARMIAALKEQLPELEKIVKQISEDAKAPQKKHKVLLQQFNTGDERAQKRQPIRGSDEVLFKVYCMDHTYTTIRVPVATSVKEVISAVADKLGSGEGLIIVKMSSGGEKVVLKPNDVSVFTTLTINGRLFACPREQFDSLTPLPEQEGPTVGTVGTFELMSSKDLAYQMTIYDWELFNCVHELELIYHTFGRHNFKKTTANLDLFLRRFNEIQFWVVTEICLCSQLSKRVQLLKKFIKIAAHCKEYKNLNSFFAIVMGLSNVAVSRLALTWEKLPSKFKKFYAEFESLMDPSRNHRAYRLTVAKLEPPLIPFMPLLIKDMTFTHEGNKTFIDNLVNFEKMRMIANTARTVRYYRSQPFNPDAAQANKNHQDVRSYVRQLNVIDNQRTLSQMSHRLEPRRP

[21] = target: Rap guanine nucleotide exchange factor 4 (Homo sapiens) (UniProt Q8WZA2); test: Confirmatory qHTS for antagonist of cAMP-regulated guanine nucleotide exchange factor 4 (EPAC2) (AID 1645885); also: nearly all actives have a fitted effect of over 25% in size
[22] = measured here: cell count channel max response
[23] = measured here: lipid channel max response

O=C1C=CC(=O)c2c(O)c(Cl)c(Cl)c(O)c21
Potency [1]: 31.6 µM (active) | Potency [2]: inactive | outcome [3]: inactive | outcome [4]: inactive | activity change, negative = inhibition [5]: 5.17% (inactive) | max response [5, 22]: 0.303% | max response [5, 23]: 7.95% | Potency (Furin (Homo sapiens)): inactive | Potency [6]: inactive | Potency [7]: inactive

CN(CCc1ccc(Cl)c(Cl)c1)CC(O)COc1ccc(NS(C)(=O)=O)cc1 (centres undefined)
Potency [8]: inactive

O=C(NCCCN1CCCCCC1)C(c1ccccc1)C1CCCCC1 (centres undefined)
Potency [8]: inactive

C=CC1CN2CCC1C[C@H]2C(O)c1ccnc2ccc(OC)cc12 (some centres undefined)
Potency [8]: inactive

O=C(O)c1ccc(-c2cc(C(F)(F)F)ccc2Cl)cc1
Potency [9]: inactive | Potency [10]: inactive

Cc1nc2c(c(=O)[nH]1)CSCC2
Potency [8]: inactive

O=C(Nc1ccc(Oc2ccccc2)cc1)O[C@@H]1CO[C@H]2[C@@H]1OC[C@@H]2n1nnnc1-c1ccc(-c2ccccc2)cc1
Potency [9]: inactive | Potency [11]: inactive | Potency [7]: inactive

Cc1cc2nc3c(=O)[nH]c(=O)nc-3n(C)c2cc1C=O
Potency [8]: inactive

O=C(Nc1ccc(Oc2ccccc2)cc1)O[C@@H]1CO[C@H]2[C@@H]1OC[C@@H]2NS(=O)(=O)c1ccc2ccccc2c1
Potency [9]: inactive | Potency [11]: inactive

OCC(O)COc1cccc2ccccc12 (centres undefined)
Potency [8]: inactive

C[S+](=O)([O-])c1ccc(OCC2CN(Cc3ccccc3)C(=O)c3c(ccnc3-c3ccc(OCC(=O)O)cc3)O2)cc1 (centres undefined)
Potency [9]: inactive | Potency [11]: inactive | Potency [7]: inactive

CCN(CC)c1ccc(/C=N/NC(=O)c2ccc(O)cc2)cc1
Potency [9]: inactive | Potency [12]: inactive | Potency [13]: inactive | Potency [7]: inactive | Potency [14]: inactive

CC(C)=CCCC1(C)C=Cc2c(O)c3c(c(CC=C(C)C)c2O1)OC12C(=CCCC1C(C)(C)O[C@@]2(C/C=C(\C)C(=O)O)C(=O)O)C3=O (some centres undefined)
Potency [1]: inactive | outcome [3]: inactive | outcome [4]: inactive | activity change, negative = inhibition [5]: 7.82% (inactive) | max response [5, 22]: 0.914% | max response [5, 23]: 7.86% | Potency [15]: 79.4 µM (active) | Potency [11]: 19.2 µM (active) | Potency [6]: 1.39 µM (active) | Potency [16]: 158 µM (active) | Potency [17]: 22.4 µM (active) | Potency [12]: inactive | Potency [13]: inactive | Potency [14]: inactive | Potency [18]: 55.9 µM (active) | outcome [19]: inactive | outcome [20]: inactive | Potency [21]: inactive
